High-throughput results (PubChem BioAssay)
FMDV inh = antivirals against foot and mouth disease virus; FMDV antiviral cell-based qHTS; Potency, µM (doses to about 57.9 µM), for the others: at the highest dose activity change, negative = inhibition, actives largely listed as inhibitors; 1.2% of 410,000 active; calls by dose curve; tested in HEK293T cells; also: read-out not given here; potency is read from the fitted curve at half-maximal effect; nearly all actives have a fitted effect of over 45% in size
Vaccinia Venus = inhibitors of vaccinia virus (Venus reporter). Vaccinia virus Venus reporter expression, fluorescence. Potency, µM (highest dose often 36.5 µM), for the others: at the highest dose activity change, negative = inhibition, hits mostly inhibitors. 0.46% of 330,000 active. AID 720580; calls by dose curve; tested in A549 cells; also: potency is read from the fitted curve at half-maximal effect; nearly all actives have a fitted effect of over 30% in size
VACV mCherry inh = inhibitors of vaccinia virus infection (mCherry reporter signal) | Vaccinia virus mCherry reporter infection, fluorescence | Potency, µM (top dose mostly 36.5 µM), without a hit: at the highest dose activity change, negative = inhibition, actives largely listed as inhibitors | 0.63% of 310,000 active | AID 720579; calls by dose curve; tested in A549 cells; also: potency is read from the fitted curve at half-maximal effect; nearly all actives have a fitted effect of over 35% in size
Sm TGR block = blocks Schistosoma mansoni thioredoxin glutathione reductase; Q962Y6; purified TGR, DTNB reduction, TNB absorbance 405 nm; Potency, µM (series often up to 114 µM), for the others: at the top dose activity change, negative = inhibition, actives largely listed as inhibitors; 3% of 360,000 active; AID 485364; also: potency is read from the fitted curve at half-maximal effect; nearly all actives have a fitted effect of over 60% in size
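First, TGR (20 nM dispensed) and NADPH were mixed with compound. Second, a 15 min room-temperature incubation followed. Third, further NADPH and then DTNB were added to start the reaction. Finally, TNB absorbance was monitored kinetically.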
HCMV inh = human cytomegalovirus inhibition. AID 1259415. 4.5% of 410,000 active. activity change, negative = inhibition, % at 57.5 µM. HFF cells, HCMV-luciferase reporter, 72 h; stronger effect = lower value; in the data active = activity change below about -60%; inconclusive = no clear call, values can overlap the other calls; inactive = above about -39%
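Steps: HFFs plated, 16 h 37C; compounds added; HCMV-luciferase added to MOI 1 PFU/cell; 72 h 37C; OneGlo reagent, 5 min room temperature; luminescence read, normalized to controls.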
HCV inh = HCV inhibition | Potency, µM (series often up to 41.8 µM), for the others: top-dose activity change, negative = inhibition, usual class: inhibitors | Huh7.5.1 HCVcc-Cre infection, luciferase reporter, 44 h | 3.4% of 340,000 active; also: potency is read from the fitted curve at half-maximal effect
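Reporter virus HCVcc-Cre (~0.5 moi) infects cells exposed to compound; seeding density 1,000 cells/well with 4 h settling beforehand. Luminescence, 15 sec read, taken 44 h post-infection following a 15 min RT substrate incubation.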
An asterisk follows results filed as active; i = inactive; ? = inconclusive; . = no result shown; [ ] = dose if it differs, or a comment. The list is not random: actives were taken first. Their share in the collection is about 9.3%. Unless noted, calls follow the shape of the dose curve; as a rule, active = well fitted curve in the direction sought with a large enough effect; inconclusive = small, poorly fitted or top-dose-only effect, or another doubt; inactive = no such curve, though single readings can be large; an effect the other way counts as inactive or inconclusive. % is scaled to controls: 0 for no effect and ±100 for the full control effect.

SMILES	FMDV inh	Vaccinia Venus	VACV mCherry inh	Sm TGR block	HCMV inh	HCV inh
Cc1ccc2nc(Br)c3c(c2c1)OC(CBr)C3 (stereo not given)	-12%	.	.	4%	-38	-27%
CCn1c(-c2ccccc2)c(C(=O)CCl)c2ccccc21	18µM*	-18%	-15%	18µM*	-100*	8.9µM*
CCCC(=O)N1CCC1(C)C(=O)NS(=O)(=O)c1ccccc1Cl (stereo not given)	-19%	0%	11%	.	-18	.
COc1ccc(C(C(=O)NC2CCCCC2)N(C(=O)CCl)c2cccc(Cl)c2)cc1 (stereo not given)	25µM*	?	?	-18%	-99*	1.6µM*
CCOC(=O)C1=C(NC(=S)NC(=O)c2ccccc2)c2ccccc2CC1(C)CC (stereo not given)	0%	-3%	-17%	-3%	?	?
Cc1ccc(Cn2ncc3c(N4CCOCC4)ncnc32)cc1	?	.	.	6%	-9	?
CCOc1ccc(-c2nonc2NC(=O)c2oc3ccc(Br)cc3c2C)cc1	-7%	-17%	-17%	7%	-96*	.
CCCC1CCC(=NNC(=O)OC(C)(C)C)CC1 (stereo not given)	-3%	.	.	-4%	40	-4%
CC(C)Cn1nc(C(=O)NCc2ccccc2CN2CCCC2)c2ccccc2c1=O	-21%	-21%	-12%	28µM*	-24	?
COc1ccc(-c2ccc(CCC(=O)O)o2)cc1	38%	-17%	-12%	2.8µM*	50	-7%
O=C(CCN1CCOCC1)c1ccc(N2CCCCC2)cc1	3%	?	?	14µM*	-13	?
CCN1CCN(c2cc(C)c3cc(NC(=S)NCc4cccs4)ccc3n2)CC1	39%	.	.	?	-11	?
O=C(C1CCN(CCc2ccccc2)CC1)N1CCOCC1	-2%	-15%	i	.	15	26%
CN(C)C(=S)Nc1ccc(Cl)cc1	11%	-3%	i	9%	?	13%
COc1ccc(C(C(=O)NC2CCCC2)N(C(=O)c2ccoc2C)c2ccc(C)cc2)cc1 (stereo not given)	-7%	-15%	-9%	1%	?	-12%
CC(=O)Nc1ccc(NC(=O)C(C)OC(=O)c2ccc(S(=O)(=O)N3CCCCCC3)cc2)cc1 (stereo not given)	2%	0%	i	.	-72*	?
CC1CCCCN1S(=O)(=O)c1ccc(C(=O)Nc2nnc(C3CC3)o2)cc1 (stereo not given)	8%	-21%	-26%	0%	-22	?
c1ccc2c(Nc3ccc4c(c3)OCCO4)c3c(nc2c1)CCC3	?	.	.	.	-79*	?
CCN(C[C@H]1N[C@@](Cc2ccccc2)(C(=O)OC)[C@H]2C(=O)N(Cc3ccccc3)C(=O)[C@@H]12)C(=O)Nc1ccc(C(F)(F)F)cc1	-22%	?	?	.	?	13µM*
COc1ccc(S(=O)(=O)N2CCN(C(=O)CCNC(=O)c3ccccc3Cl)CC2)cc1	-14%	-22%	-5%	-27%	-98*	-9%
COc1ccc(CCNC(=O)COc2coc(CN3c4ccccc4CC3C)cc2=O)cc1OC (stereo not given)	22µM*	-15%	0%	0%	?	11µM*
CCn1cc(C(=O)N2CCN(c3ccccc3)CC2)c(=O)c2cc(S(=O)(=O)N(C)C)ccc21	-12%	5%	-3%	0%	6	.
CCOc1ccc(CCN2C(=O)C(=O)N([C@@H](CC(C)C)CN3CCC[C@@H]3CN3C(=O)C(=O)NC[C@@H]3Cc3ccccc3)C[C@@H]2CC(C)C)cc1	?	13µM*	-1%	.	-14	-27%
COc1ccc(C(C)=O)cc1COC(=O)c1c(C)noc1C	0%	.	.	?	29	10µM*
S=C(NCc1ccccc1)Nc1cccc(Cl)c1	62%	-14%	-7%	?	-84*	-2%
SMILES	FMDV inh	Vaccinia Venus	VACV mCherry inh	Sm TGR block	HCMV inh	HCV inh
Cc1[nH]c2ccccc2c1SCCNC(=O)c1ccc(F)cc1	-19%	-13%	-2%	9%	-30	.
Cn1c(N2CCN(S(=O)(=O)c3ccc(Cl)cc3)CC2)nc2ccccc21	?	-6%	-3%	-2%[57.1 µM]	-61*	-27%
O=C(CCc1c[nH]c2ccccc12)N1CCCC1	9%	-7%	?	-2%	18	-27%
O=C(N/N=C/c1cc([N+](=O)[O-])ccc1O)c1cc(-c2ccccc2)nc2ccccc12	-28%	-10%	?	-13%	-100*	?
S=C(NCc1ccco1)Nc1ccc(Cl)cc1	70%	-8%	-20%	?	-10	28%
CC(OC(=O)c1ccc(Cl)cc1)C(=O)NCc1ccc2c(c1)OCO2 (stereo not given)	-20%	.	.	-6%	-16	4%
CC(=O)Nc1cccc(C(=O)OCC(=O)NC(=O)c2ccccc2)c1	18%	0%	-5%	21%	-23	?
COc1ccccc1NC(=O)CC(c1ccc(F)cc1)c1ccco1 (stereo not given)	-28%	-17%	i	?	2	-4%
NC(=O)c1nn2c(C(F)(F)F)cc(-c3ccccc3)nc2c1Br	-8%	.	.	-7%	-10	0.89µM*
Cc1c(-c2nc(-c3ccc(C(C)(C)C)cc3)no2)n(C)oc1=O	63µM*	-20%	-3%	-7%	97	2%
COc1ccc(C2=CC(c3ccc(F)cc3)n3ncc(C(=O)Nc4ccc(C)cc4)c3N2)cc1 (stereo not given)	0%	-25%	?	27%	-88*	.
CCC(Oc1nc2ccccc2nc1-c1ccccc1NC(C)=O)C(=O)c1ccccc1 (stereo not given)	-15%	-10%	-14%	9%	0	-28%
CN(C)c1ccc(C(=O)N/N=C/c2cc(Br)cc(Br)c2O)cc1	-15%	-36%	-39%	0%	-90*	?
O=[N+]([O-])c1ccc(Sc2ncc3ccccn23)nc1	-4%	.	.	45µM*	-65*	-3%
Oc1cccc(N2CCN(c3cccc(O)c3)CC2)c1	.	.	.	.	69	.
Cc1cc(C)c[n+](C2=C([O-])c3ccccc3C(=O)/C2=N\S(=O)(=O)c2cccs2)c1	40µM*	.	.	-13%	0	?
COc1ccccc1CNC(=O)CCCN1C(=O)CCn2nc(-c3cn(C)c4ccccc34)cc21	?	-2%	-22%	4%	2	.
O=C(NC1CCN(Cc2ccccc2)CC1)c1cccc(S(=O)(=O)Nc2ccc(SC(F)F)cc2)c1	?	.	.	.	-30	2.8µM*
COc1ccc(C(C)=O)cc1CC(=O)NC1CCCCCC1	-4%	-6%	18%	-1%	-15	?
Cn1c(=O)c2c(SCC(=O)NCC3CCCO3)nc(-c3ccccc3Cl)nc2n(C)c1=O (stereo not given)	-23%	-10%	-20%	3%	-13	?
CCCn1c(=O)c2sccc2n2c(CCCC(=O)N3CCN(c4ccccc4OC)CC3)nnc12	-16%	0%	-12%	4%	-30	.
O=C(N/N=C/c1ccoc1)c1cccc([N+](=O)[O-])c1	4%	-11%	-22%	-1%	29	14%
